In the supplement of paper PMC10681739:
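Note: Full-length recombinant human RUNX1 bound to double-stranded 36-bp genomic probes on a high-density microarray, scored as Alexa488 fluorescence per spot via anti-RUNX1 antibody, median of four replicate spots.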

Each sequence was assayed against RUNX1 (UniProt Q01196) (assay: RUNX1 binding intensity (PBM fluorescence), RUNX1 alone (arbitrary fluorescence units); higher = stronger binding). Conditions: RUNX1 concentration 2 nM; ETS1 concentration 0 nM.
RUNX1, sequence (Q01196 whole entry): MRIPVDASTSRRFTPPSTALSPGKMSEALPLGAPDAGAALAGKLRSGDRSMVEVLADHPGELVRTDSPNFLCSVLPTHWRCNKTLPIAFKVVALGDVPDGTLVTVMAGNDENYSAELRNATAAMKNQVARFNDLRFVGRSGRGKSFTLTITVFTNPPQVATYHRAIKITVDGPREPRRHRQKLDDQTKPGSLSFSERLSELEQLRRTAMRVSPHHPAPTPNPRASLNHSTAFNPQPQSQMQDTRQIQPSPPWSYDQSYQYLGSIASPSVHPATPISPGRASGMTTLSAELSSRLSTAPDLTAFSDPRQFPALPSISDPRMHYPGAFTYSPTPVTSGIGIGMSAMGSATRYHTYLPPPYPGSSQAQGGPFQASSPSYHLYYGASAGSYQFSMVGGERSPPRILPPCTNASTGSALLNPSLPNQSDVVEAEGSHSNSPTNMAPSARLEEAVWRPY
Description: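 Cooperative gcPBM on 36-bp genomic probes with neighbouring ETS1 and RUNX1 sites. Recombinant human RUNX1 (2 nM) was incubated alone or with ETS1 (25 nM) and detected with anti-RUNX1 antibody plus Alexa488 secondary. Values are medians over 4 replicate spots; the RUNX1+ETS1 data were normalised to the RUNX1-only data. The probes sit in constant array flanks that are not printed.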
Work on TAAATCGGAAACTCGCCGCTCAGCCCGCAGCCGCCG yielded an RUNX1 binding intensity of 901. Sequence GAAAAATGAAGTTTCCGCAGTAACCACAACACAGCC has an RUNX1 binding intensity of 1350. Sequence GGGTCCTTCCGGGTTTTGTGTCGAATCTGCGGCGGC has an RUNX1 binding intensity of 784. AAAGAGGAAATCACGTACCCGAAAACCACATGCACA gave an RUNX1 binding intensity of 1010. Sequence AAGGGAGCCGCCCGGAAACCGCGCGGCAAAGATGCC has an RUNX1 binding intensity of 734. CGAAGCCGGAAATGCTGAGTGTGCGGGGCCGAACGT showed an RUNX1 binding intensity of 694. Sequence CTCCACCGGATGCAGCAATGAAGGCCGCAGGAATGG has an RUNX1 binding intensity of 712. In the case of TTAGCACATCCTGGGTACACAGACCACAGCCTCCTC, the RUNX1 binding intensity is reported as 972. Work on GTGTGCGTGAGAAGAGGAAGTGGTTAGGAAGACACA yielded an RUNX1 binding intensity of 801. ACTTACTTCCCGACGTCACAGCCACCGAAACCACAG showed an RUNX1 binding intensity of 1410. Sequence GGAGGGGCTGGCCGGAAGTGAACCGCAGAGCACGCT has an RUNX1 binding intensity of 1070. GCCCCTTTTTCCTGGGATGAGCGGTTAGCGGAGGGG showed an RUNX1 binding intensity of 1090. For GCCGCGCGGAAGCCTCCGCCCTGTGGTTTTGGAGCC, the RUNX1 binding intensity was 1030. TACTAGTTTGGGGCATCCTGTGGTATAGGGGAAGCA gave an RUNX1 binding intensity of 797. Sequence GCCCACCCGCTTCCGGTTGTGGGCCCCGCCCGCCGA has an RUNX1 binding intensity of 801. CAGGTTGTTGAGGATGTGGAGAAACCGCAACCTCGT showed an RUNX1 binding intensity of 3670. AAACTACACCTCAGAGGATGTGGTTCCTTCTCTCAT showed an RUNX1 binding intensity of 854. TCCAGGCATTTCCCCCATGTTGGCTCACCGCACTAT showed an RUNX1 binding intensity of 1260. Work on GGGCGGGTCAGCGGAAGTGAGGGCGGTTGAGGCTGG yielded an RUNX1 binding intensity of 742. With ATACAGACACAGGAAGTTGTGGGGAGTGCAAAAGCC the RUNX1 binding intensity was 798. In the case of AGGCCAGACGCCTTCCGTGGTTTACGGTGAGGGTGG, the RUNX1 binding intensity is reported as 884. CACCTCGGGGGTTTCCGGTCCGTGGTTAGCTCCTTC gave an RUNX1 binding intensity of 1030. GGCCCTTCTGGGGCAGGATGTGGTGCCTGCCAAAGG was tested, and the RUNX1 binding intensity was 707. For AAGGCGGAGGAAGGGAAAATTGTGGTTGGGCAGAGG, the RUNX1 binding intensity was 835. GCCCGGAAGCGCGACGCTGGAGCTGCGGGGTTACCA showed an RUNX1 binding intensity of 662. For TGCGAGCACCCGGAAGCCGCTTGCGGGCTCCCGGAG, the RUNX1 binding intensity was 701. In the case of CCCACCCAGGAAGCCGTCCTAACCACAACAGCCCTC, the RUNX1 binding intensity is reported as 4100. Work on GGCTTCCGCCGCCACCACTGCCCCTCAACCGCCACG yielded an RUNX1 binding intensity of 1110. Sequence CCGGGAAGGCGGAAGCAGCAGAGACGCCGCAAGGCC has an RUNX1 binding intensity of 823. Sequence ATCTTTTGATGAGGATGTGGTTTCCAGGCAGGTGCT has an RUNX1 binding intensity of 902. CTTCTGAGAGGAGGATGTGGTCAGATACCTACAAAT showed an RUNX1 binding intensity of 854. GCGCGGCGCGACCGGACGCTGCGGGCGGGGAAGAGG gave an RUNX1 binding intensity of 734. Sequence CACCCAGTTTGAACTTCCTGGCGGTTTTGTTTACAC has an RUNX1 binding intensity of 972. Sequence ATTGCTTCCGACGCTACTCCTGCCGGGTCACCACAG has an RUNX1 binding intensity of 785. In the case of GGCGCTAGGCTTCCGGATCGCGGTGGGCGGAGTTCA, the RUNX1 binding intensity is reported as 678. CAAGAGCCGGAAGTCCCTTGTGCCGCAGTCCTTCCC gave an RUNX1 binding intensity of 800. GGCGACCAGCTCCGGAAAGCGCGGTGGGGACGCGCT gave an RUNX1 binding intensity of 805. With TCCCTAAGTCACATCCTGTGGGCAAAGGCCCTAGCA the RUNX1 binding intensity was 769. For GGCTTCCGCCTGCCGAGCGGCCCCGGACCGCAGGCC, the RUNX1 binding intensity was 830. For TCCGGAAGTCGGAGGAACACCCCAGCCGCCGCAGCC, the RUNX1 binding intensity was 751.
